Assay outcomes: PubChem BioAssay, National Center for Advancing Translational Sciences (NCATS)
MCF10A rereplic: induces DNA re-replication in MCF 10a normal breast cells | MCF 10A DNA re-replication, Hoechst nuclear intensity, 48 h | Potency, µM (highest dose often 46.1 µM), for inactives: top-dose activity, positive = re-replication, most hits filed as activators | 350,000 tested, 2.9% active | AID 624296; note: % of control where 0% means no effect; nearly all actives have a fitted effect of over 50% in size
PINK1 expr mod: modulators of PINK1 expression; PINK1 immunofluorescence, high-content cytometry, 24 h; Potency, µM (top dose mostly 76.6 µM), without a hit: at the top dose activation (PINK1 increase), most hits filed as activators; 410,000 tested, 0.2% active; active = well fitted activation curve with a large enough effect; inconclusive = small, poorly fitted or top-dose-only effect; cell line not stated here; note: % of control where 0% means no effect; nearly all actives have a fitted effect of over 65% in size
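PINK1 protein level read as immunofluorescence by microplate cytometer in a fixed, stained stable cell line after 24 h exposure to five compound concentrations, with CCCP as control.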
KB-V1 cytotox: kills drug-selected multidrug resistant KB-V1 cells; 400,000 tested, 3.4% active; AID 1347076; Potency, µM (doses to about 46.1 µM), hits mostly cytotoxic; KB-V1 MDR cells viability, CellTiter-Glo, 72 h; note: % is set by controls: 0 for no effect and ±100 for the full control effect; nearly all actives have a fitted effect of over 60% in size
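Potencies derive from concentration-effect curves fitted to normalized luminescence (CellTiter-Glo) of KB-V1 cells treated for 72 h at 37 degrees C in phenol-red-free DMEM containing 10% FBS.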
SW480 rereplic: inducers of DNA re-replication in SW480 colon cancer cells; SW480 DNA re-replication, Hoechst DNA content imaging, 48 h; Potency, µM (titrated, usually from 46.1 µM), for the others: at the top dose re-replication activation, usual class: activators; 340,000 tested, 1.8% active; AID 624297; note: % of control where 0% means no effect; nearly all actives have a fitted effect of over 55% in size
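Per well, 250 cells were exposed to pinned compound for 48 hr. Nuclear DNA was visualised with Hoechst (40 min, 37 C) and total object intensity recorded by fluorescence scanning.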
KB-3-1 tox: KB-3-1 parental cell cytotoxicity | KB-3-1 viability, CellTiter-Glo ATP luminescence, 72 h | Potency, µM (titrated, usually from 46.1 µM), most hits filed as cytotoxic | 400,000 tested, 1.4% active; note: % is set by controls: 0 for no effect and ±100 for the full control effect; nearly all actives have a fitted effect of over 60% in size
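Parental KB-3-1 adenocarcinoma cells in phenol-red-free DMEM with 10% FBS were pin-treated with compounds at several concentrations, incubated 72 h at 37 °C, and viability read by CellTiter-Glo luminescence; concentration-effect curves were fitted after normalization.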
ALOX12 inh: inhibitors of human 12S-lipoxygenase ALOX12 | purified 12hLO, xylenol orange hydroperoxide absorbance | Potency, µM (series often up to 108 µM), for the others: at the highest dose activity change, negative = inhibition, usual class: inhibitors | 580,000 tested, 1.1% active | AID 1671190; note: % is set by controls: 0 for no effect and ±100 for the full control effect
Target sequence (P18054 whole entry, looked up): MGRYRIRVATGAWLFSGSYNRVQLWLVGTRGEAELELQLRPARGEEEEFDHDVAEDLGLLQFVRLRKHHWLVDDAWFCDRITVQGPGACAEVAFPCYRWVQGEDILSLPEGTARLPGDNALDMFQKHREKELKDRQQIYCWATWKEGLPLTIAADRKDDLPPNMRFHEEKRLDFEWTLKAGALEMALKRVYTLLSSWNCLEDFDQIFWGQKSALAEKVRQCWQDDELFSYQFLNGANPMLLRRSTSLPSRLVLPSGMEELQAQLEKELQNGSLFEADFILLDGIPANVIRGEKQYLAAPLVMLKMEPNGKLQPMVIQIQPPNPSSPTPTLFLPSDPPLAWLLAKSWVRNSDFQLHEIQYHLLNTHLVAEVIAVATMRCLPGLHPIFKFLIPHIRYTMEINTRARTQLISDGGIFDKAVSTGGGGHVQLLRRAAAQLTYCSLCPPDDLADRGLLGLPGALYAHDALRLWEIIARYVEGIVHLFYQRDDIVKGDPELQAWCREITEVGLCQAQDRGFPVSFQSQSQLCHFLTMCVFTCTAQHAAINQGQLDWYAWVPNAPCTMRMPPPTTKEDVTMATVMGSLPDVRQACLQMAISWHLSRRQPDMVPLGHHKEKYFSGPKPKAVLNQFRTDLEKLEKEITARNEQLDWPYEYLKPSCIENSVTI
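Purified human 12hLO at 150 nM in 25 mM Hepes, 0.01% Triton X-100, pH 7.0, preincubated 15 min at room temperature with compound. Reaction started with 40 uM arachidonic acid, 30 min at room temperature. Hydroperoxide measured by Fe-xylenol orange, 573/405 nm absorbance ratio.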
* hit, by the source's call; i = inactive; ? = inconclusive; . = no result shown; [ ] = dose if it differs, or a comment. The list is not random: actives were taken first. Their share in the collection is about 5.8%. Unless noted, calls come from the whole dose curve; as a rule, active = well fitted curve in the direction sought with a large enough effect; inconclusive = small, poorly fitted or top-dose-only effect, or another doubt; inactive = no such curve, though single readings can be large; an effect the other way counts as inactive or inconclusive. Potency is the fitted concentration of half-maximal effect.

SMILES | MCF10A rereplic | PINK1 expr mod | KB-V1 cytotox | SW480 rereplic | KB-3-1 tox | ALOX12 inh
CC(C)NS(=O)(=O)c1ccc(NC(=O)CCc2ncc(-c3ccc(F)cc3F)o2)cc1 | . | . | . | . | . | 26%
CCOC(=O)c1c(NC(=O)c2ccc(OC)cc2)sc2c1CCCCC2 | . | 1% | i | . | i | -25%
COC(=O)CSc1nc2c(c(-c3ccc(O)cc3)c1C#N)CCCC2 | 18µM* | 6% | i | ? | i | -12%
CCOC(=O)C1CCN(C(c2ccccn2)c2c(C)[nH]c3ccccc23)CC1 (stereo unspecified) | 21µM* | 2% | i | ? | 18µM* | ?
CCc1cc(=O)oc2cc(C)c(CN3CCCCC3)c(O)c12 | 23% | 7% | 16µM* | -5% | i | ?
CCOc1ccccc1-n1c(SCC(=O)Nc2ccc(CC)cc2)nc2n[nH]c(C)c2c1=N | 8.2µM* | 9% | ? | -2% | 18µM* | .
COc1ccc([N+](=O)[O-])cc1N(CC(O)CN(CC(C)C)CC(C)C)S(=O)(=O)c1ccccc1 (stereo unspecified) | 11% | -5%[38.3 µM] | ? | 10% | i | 11%
CC(=O)[C@@]1(O)C(C)CC2C3C=C(C)C4=Cc5c(cnn5-c5ccccc5)C[C@]4(C)C3C(O)C[C@@]21C (stereo partly specified) | 15µM* | 10% | ? | 8.2µM* | ? | -74%
CC(NC(=O)CSc1nncn1-c1ccccc1)c1cccc2ccccc12 (stereo unspecified) | . | . | . | . | . | -1%
O=C1NCCCCCCN(C(=O)c2cccs2)[C@H]2C[C@H](C(=O)N3CCc4ccccc4C3)C[C@@H]12 | . | . | . | . | . | 27%
O=C(c1cc(-c2ccncc2)nc2ccc(Cl)cc12)N1CCN(C(=O)C2CCCO2)CC1 (stereo unspecified) | 2% | 0% | i | -7% | i | -9%
O=C(NCCOc1ccccc1)c1cc(COc2ccccc2)[nH]n1 | . | . | . | . | . | 86%
COCCCn1c(=N)c(C(=O)NC2CCCC2)cc2c(=O)n3cccc(C)c3nc21 | . | 1% | i | . | i | ?
C[C@H](C(=O)N1Cc2ccccc2CC2(CCCN2C)C1)c1ccccc1 (stereo partly specified) | . | . | . | . | . | 2%[6.33 µM]
Cc1c(C(=O)NCc2cccc(Cl)c2)sc(=O)n1Cc1cccc(F)c1 | . | 1% | 18µM* | . | i | 2%
O=C1N2CCCC2CN1C1CCN(Cc2ccccc2C(F)(F)F)CC1 (stereo unspecified) | . | . | . | . | . | 5%
O=C(Cc1cn2ccsc2n1)N1CCCn2nc(C(O)C3CC3)cc2C1 (stereo unspecified) | . | . | . | . | . | 45µM*
O=C(Nc1ncc2c(n1)-c1ccccc1OC2)c1cccc([N+](=O)[O-])c1 | 0% | 1% | i | -4% | i | -3%
Cc1ccc2nc(-c3cccnc3)cc(C(=O)NCc3ccco3)c2c1 | . | . | . | . | . | -2%
O=C(O)C(c1c[nH]c2ccc(Cl)cc12)N1CCN(c2nsc3ccccc23)CC1 (stereo unspecified) | . | . | . | . | . | 7%
CSc1cccc(NC(=O)c2cc(Cl)ccc2F)c1 | . | . | . | . | . | 9%
Cc1cc(C)cc(C(=O)NC(C)C(=O)N2CCC3(CC2)NCCc2[nH]cnc23)c1 (stereo unspecified) | . | . | . | . | . | 6%
CC(C)(Oc1ccc(Cl)cc1)C(=O)N(Cc1ccccc1)c1ccccn1 | 8% | 25% | 15µM* | ? | i | 13%
COCCNC(=O)/C(C#N)=C/c1ccc(O)c([N+](=O)[O-])c1 | -3% | 0% | i | -5% | i | -8%
CC(C)c1ccc(CN2CCC2(C)C(=O)Nc2ccc3c(c2)OCO3)cc1 (stereo unspecified) | . | ? | ? | . | 16µM* | 2%
Nc1cccc2c1C(=O)N(C(=O)/C=C/c1cccc(F)c1)C2=O | ? | 2% | ? | 18µM* | ? | ?
COc1cccc(N2CCN(c3ncnc4c3cnn4-c3ccc(C)cc3C)CC2)c1 | 6.5µM* | -2% | ? | 5% | 10µM* | -13%
COC(=O)c1sccc1NC(=O)c1cc(-c2ccc(C)cc2)nc2ccccc12 | 1% | 16% | i | -4% | i | ?
O=C(CSc1ncc(-c2ccc(Cl)cc2)o1)Nc1ccc(Cl)cc1 | . | . | . | . | . | -4%
